Measurements published in PubChem BioAssay (NCI).
This is part of a sample that, as a whole, favours compounds with a hit. Of some 79,000 tested, about 15% had one in any assay. Cut-off read from the data, not from the text of the source: active = growth inhibition above about 70%; inactive = the rest.

Columns and labels:
[1] = NCI Yeast Anticancer Drug Screen. Data for the rad50 strain (AID 155);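 note: 0% = growth of vehicle-only cultures of the same strain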; conditions: S. cerevisiae rad50 strain growth inhibition; at 50.0 µM; active compounds read high
How it was run: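 Relative growth inhibition (compound vs vehicle) was measured in yeast with a defined repair-gene alteration.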

[2] = NCI Yeast Anticancer Drug Screen. Data for the mec2-1 strain (AID 157); conditions: S. cerevisiae mec2-1 strain, at 50.0 µM, active compounds read high
How it was run: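 Growth inhibition is read against vehicle-treated controls after compound exposure of the mec2-1 yeast strain, which is defective in DNA damage repair or cell cycle control.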

[3] = NCI Yeast Anticancer Drug Screen. Data for the sgs1 mgt1 strain (AID 161);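 note: 0% = growth of cultures given vehicle only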; conditions: S. cerevisiae sgs1 mgt1 strain, at 50.0 µM, active compounds read high
How it was run: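 This yeast growth screen uses a strain with defined DNA-repair lesions; compound-treated growth is compared with vehicle-treated growth.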

[4] = NCI Yeast Anticancer Drug Screen. Data for the cln2 rad14 strain (AID 165);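 note: 0% = growth equal to vehicle treated cultures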; conditions: S. cerevisiae cln2 rad14 strain, at 50.0 µM, active compounds read high
How it was run: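 Growth inhibition, relative to vehicle-treated controls, is the read-out. The test organism is a yeast strain with defined genetic alterations, cln2 rad14.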

[5] = NCI Yeast Anticancer Drug Screen. Data for the bub3 strain (AID 167); conditions: S. cerevisiae bub3 mutant strain, at 50.0 µM, active compounds read high
How it was run: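 Screening used yeast with an engineered genetic alteration affecting cell cycle control. Compound-exposed cultures were compared with vehicle cultures, and reduced growth was taken as inhibition.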

[6] = NCI Yeast Anticancer Drug Screen. Data for the mlh1 rad18 strain (AID 175); conditions: S. cerevisiae mlh1 rad18 strain growth inhibition; at 50.0 µM; active compounds read high
How it was run: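 Cells of a genetically altered yeast strain, deficient in DNA damage repair, were treated with compound. Their growth was then compared with that of vehicle-treated cultures to give inhibition.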

Measured: growth inhibition

O=Cc1ccccc1O.O=Cc1ccccc1O.O=Cc1ccccc1O.[La]
inactive: [1] -1.05% | [2] -6.95% | [3] 4.7% | [4] -10.1% | [5] 4.8% | [6] 16.9%

Nc1ccn(C2OC(COP(=O)(O)Oc3ccccc3)C(O)C2O)c(=O)n1 (stereo not given)
inactive: [1] 11.1% | [2] -11.8% | [3] 17.8% | [4] 4% | [5] 5.2% | [6] 11.3%

O[C@H]1[C@H](O)[C@@H](O)CN2CC[C@H](O)[C@H]12
inactive: [1] -25.9% | [2] -24.1% | [3] -18.1% | [4] -4.1% | [5] -9.05% | [6] -24.6%

NC1=NC(N)=N1
inactive: [1] 1.95% | [2] 16.6% | [3] -6.2% | [4] -1.25% | [5] 14.2% | [6] -13.2%

CC12CCC3C(CC(N4CC4)C4(O)CC(O)CCC34C)C1CCC2=O (stereo not given)
inactive: [1] 15.6% | [2] -10.2% | [3] -3.85% | [4] 14.8% | [5] -8% | [6] -8%

Cn1cc([N+](=O)[O-])c([N+](=O)[O-])c1
inactive: [1] -3.8% | [2] 2.5% | [3] -11.6% | [4] -74.8% | [5] -6.3% | [6] 0.85%

CN(C)CCNC(=O)c1cc([N+](=O)[O-])cc2c1Oc1ccccc1O2
inactive: [1] -7.05% | [2] -12.6% | [3] -7.35% | [4] 16.9% | [5] -7.2% | [6] -7.3%

CC1=CC(=O)[C@@H](O)[C@]2(C)[C@H]3[C@@]4(O)OC[C@]35[C@H]([C@@H](C)[C@H]4O)[C@@H](O)C(=O)O[C@@H]5C[C@@H]12
inactive: [1] 41.8% | [2] 9.7% | [3] 36% | [4] 30.2% | [5] 15.2% | [6] 35.9%

CN(C)CCNC(=O)c1cccc(COC(=O)N(CCCl)CCCl)c1[N+](=O)[O-]
inactive: [1] 9.55% | [2] -2.4% | [3] 15.8% | [4] 10.1% | [5] -9.45% | [6] 9.7%

OCC(S)CS (stereo not given)
inactive: [1] 17.4% | [2] -26.4% | [3] 12.6% | [4] 2.9% | [5] 9.55% | [6] -13.4%

Nc1ccc([As](=O)(O)O)cc1C(=O)O
inactive: [1] -16.3% | [2] -18.8% | [3] -6.7% | [4] -11% | [5] 7.2% | [6] -2.3%

NC(=O)NC(O)C(Cl)(Cl)Cl (stereo not given)
inactive: [1] -12.1% | [2] -33.9% | [3] -24.9% | [4] -42% | [5] -32.6% | [6] -29.4%

CCC1(c2ccc(C)cc2)C(=O)NC(=S)NC1=O
inactive: [1] 6.1% | [2] -8.15% | [3] 17.2% | [4] 28.6% | [5] 14% | [6] 11.8%

O=C(Cl)C(Br)Cc1ccccc1 (stereo not given)
inactive: [1] 11.9% | [2] -19.4% | [3] 0.95% | [4] 7% | [5] 28.6% | [6] 2.1%

CCN1CCOC(CC)(c2cc(Cl)cc(Cl)c2Cl)C1 (stereo not given)
inactive: [1] 6.35% | [2] 20.4% | [3] 8.4% | [4] 13.2% | [5] 4.3% | [6] 20.4%

O=C(O)C(O)(Cl)c1cccs1 (stereo not given)
inactive: [1] -0.5% | [2] -3.35% | [3] -4.8% | [4] -16.6% | [5] -7.15% | [6] 14.8%

CCOP(=O)(OCC)O/N=C(/CC)c1ccccc1
inactive: [1] 5.35% | [2] -8.75% | [3] 11.4% | [4] -13.4% | [5] -1.55% | [6] -12.1%

CC(C)(O)/C=C/C(=O)[C@](C)(O)[C@H]1[C@H](O)C[C@@]2(C)[C@@H]3CC=C4[C@@H](C[C@H](O)C(=O)C4(C)C)[C@]3(C)C(=O)C[C@]12C
inactive: [1] 8.3% | [2] -14.6% | [3] -6.7% | [4] 0.55% | [5] -12.8% | [6] 1.8%

CC1(C)CN=C(NN=C(/C=C/c2ccc(C(F)(F)F)cc2)/C=C/c2ccc(C(F)(F)F)cc2)NC1
inactive: [1] 21.6% | [2] 10.4% | [3] 15.3% | [4] 20.2% | [5] 32.2% | [6] 46.8%

COc1ccc2c(c1O)-c1cc(O)cc3c1C(C2)N(CCCl)CC3 (stereo not given)
inactive: [1] 63.4% | [2] 29.1% | [3] 64.6% | [4] 15.8% | [5] -10.3% | [6] 48.7%
